HTT aggregate: qHTS Multiplex Assay to Identify Dual Action Probes in a Cell Model of Huntington: Aggregate Formation (GFP). PC12 HttQ103-GFP aggregates, Acumen cytometry, 40 h. 1.1% of 220,000 active. Potency, µM (series often up to 46.1 µM), for inactives: at the top dose activity change, negative = inhibition, usual class: inhibitors; note: % is set by controls: 0 for no effect and ±100 for the full control effect; nearly all actives have a fitted effect of over 60% in size
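PC12 cells with ecdysone-inducible HTT exon1 Q103-GFP, induced by 100 nM tebufenozide, given compounds in a concentration series. GFP aggregates (1–25 um, 6 SD above background) counted in lysates by laser-scanning cytometry, 488 nm excitation.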
HepG2 tox-1: qHTS for Inhibitors of TGF-b: Cytotox Counterscreen | HepG2 CAGA-GFP viability, ATP luminescence, 18 h | Potency, µM (titrated, usually from 46.1 µM), for inactives: at the top dose activity change, negative = cytotoxicity, most hits filed as cytotoxic | 0.76% of 410,000 active
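HepG2 CAGA-GFP cells (1000/well, DMEM with 1% FBS) received compound, then TGF-beta at 500 pg/mL final, and were incubated 18 hours at 37 degrees C. Viability was read by CellTiter-Glo luminescence. Media-only wells were set as complete cell-killing and DMSO as no toxicity.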
ATXN viability: Viability Counterscreen for Primary qHTS for Inhibitors of ATXN expression. S2 cells (HEK-293 line with an ATXN2-luciferase reporter) viability, CellTiter-Fluor protease fluorescence, 24 h. Potency, µM (doses to about 56.7 µM), actives largely listed as cytotoxic. 0.49% of 400,000 active; note: nearly all actives have a fitted effect of over 40% in size
ATXN2 expr inh: Primary qHTS for Inhibitors of ATXN expression. HEK-293 ATXN2-luciferase reporter, luminescence, 24 h. Potency, µM (titrated, usually from 57 µM), inactives show at the top dose activity change, negative = inhibition, actives largely listed as inhibitors. 0.72% of 360,000 active; note: % is set by controls: 0 for no effect and ±100 for the full control effect; nearly all actives have a fitted effect of over 55% in size
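qHTS (up to 57 uM final) was run with 24 h compound exposure of reporter cells at 37 °C. Each well was multiplexed: SteadyGlo luminescence measured ATXN2-luciferase expression after a fluorogenic Gly-Phe-AFC viability readout (25 uM final).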
HTT ATP protect: qHTS Multiplex Assay to Identify Dual Action Probes in a Cell Model of Huntington: Cytoprotection (ATP); PC12 HTT-Q103 induced, cytoprotection, ATP luminescence, 40 h; Potency, µM (titrated, usually from 56.4 µM), without a hit: cytoprotection (ATP increase), most hits filed as activators; 0.14% of 230,000 active; note: % of control where 0% means no effect; nearly all actives have a fitted effect of over 45% in size
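Rat PC12, Q103 Htt exon1-GFP fusion, ecdysone promoter; tebufenozide inducer 100 nM final; compound titration; qHTS, 1500 cells/well; ATPlite luminescent read.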
TGFb inhibitor: qHTS for Inhibitors of TGF-b | HepG2 CAGA-GFP TGF-b/SMAD3 reporter, GFP fluorescence, 18 h; TGF-beta stimulated, 500 pg/mL final | Potency, µM (top dose mostly 46.1 µM), for the others: at the highest dose activity, negative = inhibition, most hits filed as inhibitors | 1.2% of 410,000 active; note: % is set by controls: 0 for no effect and ±100 for the full control effect; nearly all actives have a fitted effect of over 65% in size
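HEPG2 CAGA-GFP, 1000 cells/well; 2 h settle, 37 C; cpd via pin tool; TGF-b 500 pg/mL final; 18 h, 37 C; GFP imaging ex488/em500-530; %Activity normalised to -TGF-b and +DMSO controls; CRC fit, curve class.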
TGFb confirm: qHTS for Inhibitors of TGF-b: Confirmation of Cherry Picks; shares compounds with TGFb inhibitor; HepG2 CAGA-GFP TGF-b reporter, GFP fluorescence, 18 h; cells stimulated with TGF-beta, 500 pg/mL; Potency, µM (top dose mostly 46.1 µM), inactives show top-dose activity, negative = inhibition, most hits filed as inhibitors; 63% of 1,600 active; note: % is set by controls: 0 for no effect and ±100 for the full control effect; nearly all actives have a fitted effect of over 65% in size
HepG2 tox-2: qHTS for Inhibitors of TGF-b: Cytotox Counterscreen for Cherry Picks | HepG2 CAGA-GFP viability, ATP luminescence, 18 h; cells stimulated with TGF-beta, 500 pg/mL | 27% of 1,600 active | shares compounds with TGFb inhibitor | Potency, µM (highest dose often 46.1 µM), for the others: at the top dose activity, negative = cytotoxicity, actives largely listed as inhibitors; note: % is set by controls: 0 for no effect and ±100 for the full control effect; nearly all actives have a fitted effect of over 70% in size
CCL64 TGFb inh: qHTS for Inhibitors of TGF-b: CCL64 Cells Orthogonal Assay for Cherry Picks; shares compounds with TGFb inhibitor; CCL64 CAGA-GFP reporter, TGF-b stimulated, GFP fluorescence, 18 h; Potency, µM (top dose mostly 46.1 µM), without a hit: at the top dose activity, negative = inhibition, hits mostly inhibitors; 41% of 1,600 active; note: nearly all actives have a fitted effect of over 65% in size
TGFb COP inh: qHTS for Inhibitors of TGF-b: Hit Validation in HepG2 Cells using COP promoter. shares compounds with TGFb inhibitor. HepG2 COP-GFP TGF-b reporter, GFP fluorescence, 18 h; cells stimulated by added recombinant TGF-beta. Potency, µM (highest dose often 46.1 µM), for inactives: top-dose activity, negative = inhibition, usual class: inhibitors. 3% of 1,600 active; note: nearly all actives have a fitted effect of over 70% in size
An asterisk follows results filed as active; i = inactive; u = inconclusive; x = no result shown; [ ] = dose if it differs, or a comment. In the library only some 2.8% were active in any assay of this set; here they are far more common. Calls come from the whole dose curve; as a rule, active = well fitted curve in the direction sought with a large enough effect; inconclusive = small, poorly fitted or top-dose-only effect, or another doubt; inactive = no such curve, though single readings can be large; an effect the other way counts as inactive or inconclusive. Potency is the fitted concentration of half-maximal effect.

SMILES | HTT aggregate | HepG2 tox-1 | ATXN viability | ATXN2 expr inh | HTT ATP protect | TGFb inhibitor | TGFb confirm | HepG2 tox-2 | CCL64 TGFb inh | TGFb COP inh
Clc1cccc(N2Cc3cc(-c4ccccc4)ccc3-n3nncc3C2)c1 | x | 8.9µM* | x | 22µM* | x | 7.9µM* | 21µM* | u | 6.5µM* | 32%
O=C1NCN(c2ccccc2)C12CCN(C(c1cccs1)c1nnnn1-c1ccc3c(c1)OCCO3)CC2 (stereo unspecified) | x | 21% | u | -23% | x | 13µM* | u | -27% | 10µM* | 53%
CCCCC[C@@H]1CCCCC[C@@H](O)C[C@H](O)[C@H](O)/C=C/C(=O)O1 | x | x | i | 6% | x | x | x | x | x | x
C[C@]12CC[C@H](O)CC1=CC[C@H]1[C@H]3CCC(=O)[C@@]3(C)CC[C@@H]12 | x | x | x | 2% | x | x | x | x | x | x
CC1=C(O)C(=O)[C@H]2O[C@@H]2C1=O | x | x | x | x | -80% | x | x | x | x | x
CC1=C2C(=O)[C@@H]3[C@@H](CC=C4C[C@@H](O)CC[C@@]43C)[C@H]2CC[C@@]12O[C@H]1C[C@H](C)CN[C@H]1[C@@H]2C | x | x | x | x | 3%[10 µM] | x | x | x | x | x
COc1ccc(CN2Cc3cc(-c4cccc(F)c4)ccc3-n3nncc3C2)cc1 | x | 13% | i | -2% | x | 11µM* | 15µM* | u | u | 0%
O=C1NC2C(O)C(O)C(O)C(O)C2c2cc3c(c(O)c21)OCO3 (stereo unspecified) | x | 4% | u | 0% | x | 0.13µM* | 0.065µM* | u | 0.18µM* | 0%
O=c1c2ccccc2nc(/C=C/c2ccccc2)n1-c1ccc(O)cc1 | x | -28% | u | -37% | x | u | x | x | x | x
O=c1c2ccccc2nc(/C=C/c2ccc([N+](=O)[O-])o2)n1-c1ccc(O)cc1 | -20% | -63% | 10µM* | 13µM* | 22%[10 µM] | 2.8µM* | u | 5.8µM* | 2.3µM* | 22%
COc1ccc(O)c(C(C)(C)C)c1 | -1% | -2% | i | -4% | -7% | 9% | x | x | x | x
Cc1nc2ccccc2cc1C[N+]12CN3CN(CN(C3)C1)C2 | x | x | x | x | -2%[10 µM] | x | x | x | x | x
C[C@H]1CCC/C=C/[C@@H]2C[C@H](O)C[C@H]2[C@@H](O)/C=C/C(=O)O1 | x | -41% | u | u | x | -109% | 0.058µM* | 0.13µM* | u | 78%
COC(=O)C1=C(c2ccc(-c3ccccc3)c(F)c2)C[C@@H]2CC[C@H]1N2C(=O)NCCO | x | -26% | i | -22% | x | -12% | x | x | x | x
Cc1nn(-c2nccs2)c2c1C(=O)CC(C)(C)C2Br (stereo unspecified) | x | -9% | i | u | x | 11µM* | 13µM* | u | u | 34%
COC(=O)C1=C(c2cccc(C#N)c2)C[C@@H]2CC[C@H]1N2C(=O)NCc1cc(C)oc1C(F)(F)F | x | -36% | i | -12% | x | -8% | x | x | x | x
Cc1ccc(-c2cc(-c3ccc(C)cc3)[n+](-c3ccccc3)c(-c3ccc(C)cc3)c2)cc1 | x | -69% | x | u | x | 1.3µM* | 1.5µM* | 9.2µM* | 1.6µM* | -75%
C[C@@H]1Cc2cc3c(cc2C(c2ccc(N)cc2)=NN1)OCO3 | x | x | x | x | 15%[1.9 µM] | x | x | x | x | x
CCC1C(c2cc(OC)c(OC)c(OC)c2)c2cc3c(cc2OC1N1CCCC1)OCO3 (stereo unspecified) | x | -9% | u | -5% | x | 10µM* | u | -17% | u | -13%
COC(=O)C1=C(c2ccc(F)cc2OCc2ccccc2)C[C@@H]2CC[C@H]1N2C(=O)NCc1ccccc1OC | x | -25% | u | 0% | x | u | u | -13% | u | 1%
S=C(NCCc1ccccc1)N1Cc2cc(N3CCCCC3)ccc2-n2nncc2C1 | x | -26% | i | -4% | x | 10µM* | u | -9% | -30% | 2%
Nc1nc(F)nc2c1ncn2[C@@H]1O[C@H](CO)[C@@H](O)[C@H]1O | -5% | -37% | 3.2µM* | 2.5µM* | -11% | 0.79µM* | 0.58µM* | 0.46µM* | 1.2µM* | 25%
C/C=C/C=O | x | x | x | x | 7% | x | x | x | x | x
N[C@H](Cn1cc(I)c(=O)[nH]c1=O)C(=O)O | x | x | x | x | -13%[1.9 µM] | x | x | x | x | x
O=c1[nH]c2ccccc2n1C1CCN(C(c2cccs2)c2nnnn2-c2ccc3c(c2)OCCO3)CC1 (stereo unspecified) | x | -6% | u | u | x | 11µM* | -83% | -24% | u | 54%
Cc1ccccc1CN1CCc2nc(N3CCN(c4ccccn4)CC3)ncc2C1 | x | -23% | u | -22% | x | -28% | x | x | x | x
O=c1[nH]c2ccccc2n1C1CCN(C(c2ccccc2OC(F)(F)F)c2nnnn2-c2ccc3c(c2)OCCO3)CC1 (stereo unspecified) | x | -56% | x | 13µM* | x | 8.9µM* | u | u | 8.2µM* | 38%

Screening data: PubChem BioAssay, National Center for Advancing Translational Sciences (NCATS)
